MITF primary: human MITF inhibition, primary screen; AID 1259374; 0.91% of 650,000 active; O75030; inhibition, % at 2.6 µM; AlphaScreen MITF homodimerization, bead proximity signal; in the data active = inhibition above about 50%;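 also: 0% = vehicle wells with protein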
FBW7 act: activators of human E3 ligase FBW7; Q969H0; 0.13% of 650,000 active; AlphaScreen FBW7–phospho-cyclin E peptide binding, activator screen; normalized activity (activation), % at 26.1 µM; AID 1259310; in the data active = normalized activity above about 1.9%;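 also: purified mutant Fbw7 with reduced substrate affinity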
TEAD-YAP inh: TEAD-YAP interaction inhibition; HEK-TIYL cells, TEAD-Gal4/YAP UAS-luciferase luminescence; inhibition, % at 9.12 µM; 1.4% of 640,000 active; AID 1259422; in the data active = inhibition above about 32%;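 also: 0% = median of test compound wells and 100% = reference inhibitor wells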
GPR151 ag: activators of human GPR151 | PathHunter beta-arrestin GPR151 cells, luminescence | activation, % at 11.2 µM | 1% of 650,000 active | Q8TDV0; in the data active = activation above about 4.9%;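 also: 0% = median of compound wells and 100% = cells with positive control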
Target sequence (Q8TDV0 whole entry, looked up): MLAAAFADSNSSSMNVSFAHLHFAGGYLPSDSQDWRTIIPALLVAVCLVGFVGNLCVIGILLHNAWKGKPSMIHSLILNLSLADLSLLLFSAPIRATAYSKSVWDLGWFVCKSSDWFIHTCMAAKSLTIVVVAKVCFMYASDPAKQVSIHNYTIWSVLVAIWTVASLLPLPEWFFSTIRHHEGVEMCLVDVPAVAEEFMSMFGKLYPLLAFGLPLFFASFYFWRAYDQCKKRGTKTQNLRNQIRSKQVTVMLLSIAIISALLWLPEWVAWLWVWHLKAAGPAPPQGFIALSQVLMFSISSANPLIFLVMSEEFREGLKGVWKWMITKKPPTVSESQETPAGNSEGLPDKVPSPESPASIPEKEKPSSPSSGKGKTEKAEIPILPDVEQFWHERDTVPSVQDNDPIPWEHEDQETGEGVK
* marks the source's active call; other numbers are inactive results; . = not tested or not shown. A selection: hits, their analogues and other compounds. The true share with any hit is near 3.4%.

SMILES	MITF primary	FBW7 act	TEAD-YAP inh	GPR151 ag
CNC(=O)/C(C#N)=C/c1ccc(-c2ccc(Cl)c(Cl)c2)o1	9	1.9*	-5	0
CCC(C)(C)NC(=O)C(OC(=O)c1ccco1)c1ccc(C)cc1 (configuration not stated)	8	1.9*	-3	0
Oc1ccc(-c2cnc3ccccc3n2)cc1	-6	0	52*	-10
CN=c1scc(-c2cccs2)n1/N=C/c1ccc[nH]1	17	0	87*	-1
COc1ccccc1NC(=O)c1ccc(SCC(=O)N2CCC3(CC2)OCCO3)c([N+](=O)[O-])c1	-1	0	38*	1
Nc1ccc(-c2nc3ccc(C(=O)O)cc3[nH]2)cc1	-6	0	36*	-8
Cc1cc(-c2nnc(NC(=O)COc3ccccc3C)o2)n(C)n1	15	0	0	0
c1ccc(OCCNc2nc(Nc3ccc(N4CCOCC4)cc3)nc3c2ncn3-c2ccsc2)cc1	17	0	-1	-2
CCC[C@@H]1NC(=O)[C@H]2CN(Cc3ccc4ncccc4c3)CCN2C1=O	9	1	7	-2
CC1CCC(C(C)C)C(OC(=O)Cn2c(-c3ccc(F)cc3)[n+](C)c3ccccc32)C1 (configuration not stated)	6	0	40*	1
COc1cccc(Nc2cc(C)nc3ccc(OC)cc23)c1	29	0	8	1
O=C(CCc1ccccc1)Nc1cc(Cl)ccc1Cl	6	0	-8	-1
CCCOC(=O)C1=C(C)N(CC)C(=O)NC1c1ccccc1[N+](=O)[O-] (configuration not stated)	6	2.5*	12	0
C[C@H]1Cc2c(-c3ccccc3)nc3c(c2CO1)CN(C(=O)Cc1cccs1)CC3	-9	0	.	-1
O=C(NCC1Cc2c(F)ccc(-c3ccc(C(=O)C4CC4)cc3)c2O1)c1cnsn1 (configuration not stated)	-10	0	56*	-1
COc1ccc(-c2ccc(/C=C(\C#N)C(N)=O)o2)c([N+](=O)[O-])c1	6	0	-14	0
COc1ccc(-c2csc(NC(=O)c3csc(C)c3)n2)cc1	-5	-1	-4	1
C=CCOC(=O)C1=C(C)NC(=S)NC1c1ccc(C(=O)OC)cc1 (configuration not stated)	1	0	36*	-1
c1cnc2ccc(Nc3nc(NCc4nc5ccccc5[nH]4)c4ncn(-c5ccsc5)c4n3)cc2c1	-16	42*	49*	0
CCc1cccc(CC)c1NC(=O)C1CC(=O)N(c2ccc(F)cc2)C1 (configuration not stated)	12	0	10	1
CCOc1cc(C2C(C(=O)OCCSCC)=C(C)NC3=C2C(=O)C(C(=O)OC)C(C)C3)ccc1OC(C)=O (configuration not stated)	-3	0	1	3
COc1cccc(/C=N/NC(=S)Nc2cccnc2)c1	0	0	-23	2
O=C(O)CN1C(=O)/C(=C\c2cc(Cl)ccc2O)SC1=S	11	0	12	0
COc1cc(OC)c(/C=N/N2CCN(Cc3cccc4ccccc34)CC2)c(OC)c1	12	-1	13	1
O=S(=O)(c1ccc(S(=O)(=O)N2CCC3(CC2)OCCO3)cc1)N1CCCC1	7	0	-3	-1
SMILES	MITF primary	FBW7 act	TEAD-YAP inh	GPR151 ag
Nc1ccc2oc(-c3ccc(O)c(Br)c3)nc2c1	1	0	59*	-10
CCOc1ccc(CC(=O)NCCn2ccnc2C)cc1	1	0	5	3
COc1ccc(/C=C2/SC(=Nc3cccc(C)c3)NC2=O)c(OC)c1	-2	0	54*	1
CCN(CC)c1ccc(C2C(C#N)=C(N)OC3=C2C(=O)CCC3)cc1 (configuration not stated)	2	0	5	-1
COc1cccc(/C=C2\Oc3ccc(O)cc3C2=O)c1O	3	0	97*	-8
COc1ccc(Nc2nc(C)cc(NCc3cccc(C(F)(F)F)c3)n2)cn1	6	1.9*	29	1
COCCN1C(C)=CC(=C2C(=O)NC(=S)NC2=O)C=C1C(F)(F)F	2	0	45*	0
O=C(C1CCCO1)N1CCN(CC(O)COc2cc(Cl)ccc2Cl)CC1 (configuration not stated)	34	0	2	2
Cc1c(C(=O)C(=O)NCc2cccnc2)c2ccccc2n1C	5	0	8	0
CCn1c(=O)cc(SCC(=O)NCc2ccc(F)cc2)c2ccccc21	6	0	45*	1
CCC/C=N/NC(=O)c1cccc(O)c1	9	0	34*	-2
O=C(OCC(=O)N1CCCCCC1)c1cc(O)c(O)c(O)c1	91*	0	-2	1
Nc1ccc2nc(/C=C/c3ccccc3)[nH]c2c1	10	0	15	-9
O=C(NCCOc1cccnc1)c1ccc(OC2CCN(CCc3ccccc3)CC2)cc1	17	0	42*	-2
OCCNc1nc(Nc2ccc(-n3ccnc3)cc2)nc2c1ncn2-c1ccsc1	4	0	47*	1
O=C(c1cccc(Cl)c1)n1nc(-c2cccnc2)nc1NCc1ccco1	7	0	0	0
CC(C)n1nccc1-c1nnc(NC(=O)c2ccc(Cl)cc2Cl)o1	3	0	12	-1
O=C(Nc1sc2c(c1C(=O)N1CCCCC1)CCCCC2)c1ccccc1Cl	2	0	0	2
CCCNc1nc(Nc2ccccc2)nc2c1ncn2-c1ccsc1	10	0	55*	0
Cc1ccc(C2CC(c3cccs3)=NN2C(=O)CSc2nnc(CNC(=O)c3ccccc3F)n2-c2ccc([N+](=O)[O-])cc2)cc1 (configuration not stated)	3	0	11	1
CCOc1ccc(NC(=O)CSc2nc3n[nH]c(C)c3c(=N)n2-c2ccc(OCC)cc2)cc1	1	0	30	-1
CCc1nc2sccn2c(=O)c1C(=O)NCCc1ccccn1	13	0	-21	0
CCOc1ccc(S(=O)(=O)Nc2cc(C)ccc2OC)cc1	7	1	53*	1
C[C@H]1C(=O)N(C)CCN1C(=O)CCc1nnc(CCc2c[nH]c3ccccc23)o1	-13	0	-1	1
COCCNCCCOc1ccc(C(C)C)c(C)c1	12	0	-11	-2
SMILES	MITF primary	FBW7 act	TEAD-YAP inh	GPR151 ag
O=c1cc(-c2ccc(O)cc2)oc2c(C3O[C@H](CO)[C@@H](O)[C@H](O)[C@H]3O)c(O)cc(O)c12 (some centres not stated)	32	0	-8	-1
COc1cc([C@@H]2c3cc4c(cc3[C@@H](O[C@@H]3O[C@@H]5CO[C@@H](C)O[C@H]5[C@H](O)[C@H]3O)[C@H]3COC(=O)[C@H]23)OCO4)cc(OC)c1O	0	0	-35	1
COc1ccc(C(=O)Nc2ccccc2C(=O)Nc2ccc3[nH]c(=O)[nH]c3c2)cc1	2	0	-5	-1
Cc1sc(NC(=O)c2cc(-c3ccc(C(C)(C)C)cc3)nc3ccccc23)c(C(N)=O)c1C	20	2	46*	0
CC(C)N(CCNc1nc(Nc2ccnn2C)nc2c1ncn2-c1ccsc1)C(C)C	3	0	35*	3
NC(=O)c1c(NC(=O)c2cc3ccccc3o2)sc2c1CCCCC2	-4	0	42*	0
